The labels stand for the following.
T1: UNK ZnF1-6 (called full-length) (human, UniProt Q9C0B0 30-357)
T1 sequence: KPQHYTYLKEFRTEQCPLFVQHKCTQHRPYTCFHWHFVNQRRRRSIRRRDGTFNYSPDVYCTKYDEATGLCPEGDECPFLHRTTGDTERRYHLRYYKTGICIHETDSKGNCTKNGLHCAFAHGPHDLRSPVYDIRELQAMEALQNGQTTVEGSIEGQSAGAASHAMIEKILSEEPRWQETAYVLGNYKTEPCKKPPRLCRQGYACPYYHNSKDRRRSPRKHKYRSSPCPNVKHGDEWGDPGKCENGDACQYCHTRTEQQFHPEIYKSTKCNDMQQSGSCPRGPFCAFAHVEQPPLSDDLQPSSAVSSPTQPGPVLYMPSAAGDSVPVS

B1: chr15:93027272:93027374:+|3pUTR|ENSG00000173575|unk|total|mutant (ssRNA)
RNA: GGGAGUUCUACAGUCCGACGAUCCCAGGAAUCUGUGAGGAUGGUAUUCCCUGGAGUCUGGCUUUGAAAGAUUUCAUUGUUGGCCGAAAUAACAGGUUGAGAAAGAGGGAGUCCGCAUCACCUAAAACCUGCACGUGAACAAGGCAACAGAGGAUUGAGCAUCA
B2: ENSG00000141127:stop:overlap|stop_codon|ENSG00000141127|stop_codon|NA|stop_codon (ssRNA)
RNA: GGGAGUUCUACAGUCCGACGAUCAUUCAUCAUGUAUGGAGCUAUCAAAGAAAAUUGCAGACUUUUUCCCCCUUUCUCUUCUCUAGGCGGCUAGGGGUGGAGAUGGGCAAAGUGCAGGUUUACCAGGAACCUAACAGAGAAACACAACAGAGGAUUGAGCAUCA
B3: chr22:31279490:31279591:+|3pUTR|ENSG00000182541|msi1|total|mutant (ssRNA)
RNA: GGGAGUUCUACAGUCCGACGAUCAGCAGCUUGGGCUGGGAAGAGGUGGUGGCAGAGUCUCAAAGCUGAGAUGCUGAGAGAGACCGCUCCCUGAGCUGGGCCAUCUGACUUCUACCUCCCAUGUUUGCUCUCCCAACUCAUCCGCAACAGAGGAUUGAGCAUCA
B4: chr5:43295829:43295944:-|CDS|ENSG00000112972|unk|total|mutant (ssRNA)
RNA: GGGAGUUCUACAGUCCGACGAUCAAUAUCCCCGCUUUAUUCUAAAGUCAAACUUUAAAAUUUCAUGGCUUAUAUGAAUUUCACCGUUUCCUUGGACUUCUCUUUCAGAGGGAAAUGAUAAAGAUUUUACCUUGAAUGAUUUUGCAACAGAGGAUUGAGCAUCA
B5: chr12:76028505:76028606:-|3pUTR|ENSG00000139289|msi1|total|mutant (ssRNA)
RNA: GGGAGUUCUACAGUCCGACGAUCAAGUCUUGGUCAGUAUUUUUCCAGCAUUUAAAUUGAAACGGUCAGUAUCCGACCACUGCCCGGUUAUGCCGUCAAGAAAUAAAAACCGAAUUACAUGCUACAGAUGUCUUUAUUCUCCUUCAACAGAGGAUUGAGCAUCA
B6: ENSG00000198589:be:win_5851|CDS|ENSG00000198589|bound_else_gene|NA|bound_elsewhere_windowed (ssRNA)
RNA: GGGAGUUCUACAGUCCGACGAUCACUCAACUAAUCCAGAAAAUUAUCAACAUUCUCACAGACAAGCAUGGAGCCUGGGGAAAUUCUGCAGUGAGUCGUCCUCUUGAGUUCUGGCGCCUUGACUACUGGGAAGAUGACUUGCGGCAACAGAGGAUUGAGCAUCA
B7: chr19:14961309:14961997:-|three_prime_utr|ENSG00000105143|control|control|control (ssRNA)
RNA: GGGAGUUCUACAGUCCGACGAUCGAUUCACUUACCCACUCACCAACUCAUUCAUUCAUGUCUUUCUGGGAUGAUUUCAUCACUAGUUGACUUCCUUGUUCAUCUGUUCAUUCAUUCAUUCUUCUAUGCAUUGGUUAGUUCAUGCAACAGAGGAUUGAGCAUCA
B8: chr15:60347444:60347559:-|3pUTR|ENSG00000182718|msi1_unk|total|mutant (ssRNA)
RNA: GGGAGUUCUACAGUCCGACGAUCUAACAGUCCCCGUGGCCAUCCCUGUGAGGGUGACGUCCGCAUUACCCCCAACCUCAUUUCCGUUGCCUAAGCAUUGCCUGGCCUUCCUGUCCCGUCUCUCCUGUAAGCCAAAGAAAUGAACAACAGAGGAUUGAGCAUCA
B9: chr16:5044585:5044836:-|CDS|ENSG00000153446|control|control|control (ssRNA)
RNA: GGGAGUUCUACAGUCCGACGAUCGAGUAGCUGGGACUACAGGAGCGUGCCACCAUACCUGGCUAAUUUUUAUAUUUUUUUAGUAGAGACAGGGUUUCAUCAUGUUGCUCAUGCUGGUCUCGAACUCCUGAUCUCAAGAGAUCCCAACAGAGGAUUGAGCAUCA
B10: chr5:144162273:144162391:-|CDS|ENSG00000145817|unk|total|mutant (ssRNA)
RNA: GGGAGUUCUACAGUCCGACGAUCCCCACCGGCUGGCAAAAUCCAGUUUGGCUAUGUAUACGGGAUCAGUGCAAUUGGAUGUCCCGGAAUGUUUUGUUUAUUAAACUUAAUGAGUAUGACAGGUGUUUCAUUUGGUUGUGUGGCCAACAGAGGAUUGAGCAUCA
B11: chr5:72990507:72990614:+|CDS|ENSG00000157107|unk|FALSE|unique (ssRNA)
RNA: GGGAGUUCUACAGUCCGACGAUCGUAUGGGAUGUAUUCAAAACAUCUACAGAGAAAUUAGCAAAUUGUCACUUGGAUCUUGUUAGAAAAUUACAAGAAUUAAUAAAGGAAGUUCAGAAGUAUGGAGAAGAACAAGUAAAGUCUCAACAGAGGAUUGAGCAUCA
B12: chr2:11642538:11642650:+|3pUTR|ENSG00000196208|unk|total|mutant (ssRNA)
RNA: GGGAGUUCUACAGUCCGACGAUCCGAAGAGUUGAUGUCAAUCUUUUUUUCCUAAGAAAAAAAGUCCGCGAGUAUUAAAUAUUCCGAUCAAUGUUUAUAAAAUGAUUACUUUGUAUAUCUCAUUAUUCCUAUUUUGGAAUAAAACAACAGAGGAUUGAGCAUCA
B13: chr4:185586528:185586629:-|3pUTR|ENSG00000154556|msi1|FALSE|unique (ssRNA)
RNA: GGGAGUUCUACAGUCCGACGAUCAUCCAUAUGAUAUGUUGUACAUUUUAUGGAAAUGUAAUAGAAUCUCACACAUUAUUUUAUAGAAAUAGAGUACAGAAGCAUCACAAGUAUUAAAGUUGGUUUUAGCAAGGAUUAGGAUUACAACAGAGGAUUGAGCAUCA
B14: chr3:11557766:11557867:-|3pUTR|ENSG00000144560|msi1|total|mutant (ssRNA)
RNA: GGGAGUUCUACAGUCCGACGAUCCUGGACUGCAGACUCUACCAAUCACGGGCAUUUUAUCUUCUCUGAACACUGCAGUUUGUCCGACCCGAGCUGAGGUUGGAGGAUUCCACCGUGCUUUAAACGUGAUGCAUGUUUUAAUGGCAACAGAGGAUUGAGCAUCA

The full ranking holds about 5,800 sequences; the median of “enrichment r” is about 0.68, and the highest 2% start at about 11. The full list was thinned out, with the highest values kept by preference.

In this experiment the target is T1, UNK ZnF1-6 (called full-length). Kind of experiment: nsRBNS (natural sequence RNA bind-n-seq); RBNS binding buffer (assumed for nsRBNS): 25 mM Tris pH 7.5, 150 mM KCl, 3 mM MgCl2, 0.01% Triton X-100, 500 ug/ml BSA, 20 U/ml SUPERase-In, 4 C; UNK is unkempt and MSI1 is Musashi-1; names of the RNAs are library labels; protein concentration not given here; high values mean tight binding.
Molecule B1 displayed a binding signal of 0.486 enrichment R.

The molecule B2 gave a binding signal of 0.392 enrichment R.

B3 showed a binding signal of 0.701 enrichment R.

As for B4, the binding signal amounted to 0.421 enrichment R.

B5 had a binding signal of 0.271 enrichment R.

B6 registered a binding signal of 0.85 enrichment R.

Take B7: the binding signal was determined as 0.569 enrichment R.

Regarding B8, the binding signal amounted to 0.662 enrichment R.

Consider B9, for which the binding signal came out at 2.13 enrichment R.

Molecule B10 came in with a binding signal of 0.596 enrichment R.

Take B11: the binding signal was 3.86 enrichment R.

B12 had a binding signal of 0.544 enrichment R.

Molecule B13 yielded a binding signal of 11.6 enrichment R.

Turning to B14, the binding signal turned out to be 0.682 enrichment R.

For the origin of these results see article PMC12136788.
